This passage reports outcome, Potency and activity change, negative = inhibition results from PubChem BioAssay (NCATS).

Records with an inconclusive call do not appear. Calls of active or inactive are those of the source. Unless noted, calls follow the shape of the dose curve; as a rule, active = well fitted curve in the direction sought with a large enough effect in the repeat runs; inconclusive = weak or mixed curves; inactive = no such curve, though single readings can be large; an effect the other way counts as inactive or inconclusive.

Assay [1] can be described thus: A High-Content qHTS Against Drug Library for the Identification of Small Molecules that Inhibit DYT1 Early Onset Primary Dystonia-Associated Cell Pathology (AID 1645839; calls by dose curve). The gist of the method:
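Flp-In T-REx 293 cells with tetracycline-inducible EGFP-delE hTOR1A (WT EGFP-hTOR1A as reference), 800 cells/well; compound added with tetracycline, 48 h at 37 C. Fixed, permeabilized cells imaged; %pathology (punctate TorsinA) primary, cell count counterscreen.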

Assay [2] concerns the target Cytochrome P450 2D6 (Homo sapiens) (UniProt P10635). Description: Cytochrome P450 family 2 subfamily D member 6 (CYP2D6) small molecule antagonists: luciferase biochemical (cell-free) qHTS assay (AID 1645840). Also: nearly all actives have a fitted effect of over 55% in size. Also: potency is read from the fitted curve at half-maximal effect. As to activity change, negative = inhibition: % is scaled to controls: 0 for no effect and ±100 for the full control effect. The procedure, abridged: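 P450-Glo luminescent screen: recombinant CYP2D6 enzyme–proluciferin substrate mix preincubated with compound 10 min at room temperature, then NADPH regeneration added for 1 h at room temperature. Detection reagent added for 20 min; luciferin light read as relative luminescence units.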

Assay [3] concerns the target Cytochrome P450 2C9 (Homo sapiens) (UniProt P11712). The assay is described as follows: Cytochrome P450 family 2 subfamily C member 9 (CYP2C9) small molecule antagonists: luciferase biochemical (cell-free) qHTS assay (AID 1645842). Also: nearly all actives have a fitted effect of over 55% in size. Also: potency is read from the fitted curve at half-maximal effect. As to activity change, negative = inhibition: % is scaled to controls: 0 for no effect and ±100 for the full control effect. The gist of the method: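 Luminescence, after 20 min with luciferin detection reagent, reflected CYP2C9 turnover during a 1 h NADPH-driven reaction at 37C. Enzyme-substrate mix contained 0.4% bovine serum albumin and was preincubated with compound 10 min at room temperature.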

Assay [4] in a line: Cytotoxicity counterscreen for inhibitors of SARS-CoV-2 cell entry (AID 1645845; calls by dose curve; also: nearly all actives have a fitted effect of over 50% in size). The procedure, abridged: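 HEK293-ACE2 cells (Expi293F stably expressing human ACE2) seeded overnight, then compound for 1 h plus 48 h at 37C. Viability as ATP content by luminescence; normalized to wells with cells and media-only wells.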
Assay [5] in a line: Primary qHTS to identify inhibitors of SARS-CoV-2 cell entry (AID 1645846; calls by dose curve; also: nearly all actives have a fitted effect of over 45% in size). As to conditions: activity change, negative = inhibition: at 57.1 µM (top of the series) unless noted. The gist of the method:
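Data are normalized to wells receiving SARS-CoV-2-S pseudoparticles and those given bald particles. Entry signal was luciferase luminescence in stable hACE2 Expi293F cells, 48 hr post-infection, after 1 hr compound pretreatment.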

The target in a further assay is Papain (Carica papaya) (UniProt P00784). Description: Primary qHTS assay for inhibitors of the protease papain (AID 1645873; active = well fitted curve in the direction sought with a large enough effect; an effect the other way counts as inactive or inconclusive;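 also: papain turnover of Z-FR-AMC read as the AMC fluorescence gain over 10 min; % is scaled to controls: 0 for no effect and ±100 for the full control effect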).
The nature of assay [6]: Primary qHTS for inhibitors of nuclear receptor binding SET domain protein 2 (NSD2) in an isogenic RCH-ACV NSD2 p.E1099K mutant (9B) (AID 1645876; active = well fitted curve in the direction sought with a large enough effect; an effect the other way counts as inactive or inconclusive; also: nearly all actives have a fitted effect of over 70% in size; also: potency is read from the fitted curve at half-maximal effect).
A short description of assay [7]: Primary qHTS for inhibitors of nuclear receptor binding SET domain protein 2 (NSD2) in an RCH-ACV wild type WT cells (2C) (AID 1645877; active = well fitted curve in the direction sought with a large enough effect; an effect the other way counts as inactive or inconclusive; also: nearly all actives have a fitted effect of over 70% in size; also: potency is read from the fitted curve at half-maximal effect).
For assay [8], the target named is Cytochrome P450 3A4 (Homo sapiens) (UniProt P08684). Description: Cytochrome P450 family 3 subfamily A member 4 (CYP3A4) small molecule antagonists: luciferase qHTS assay (AID 1645841). Also: nearly all actives have a fitted effect of over 45% in size. The gist of the method:
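P450-Glo CYP3A4 enzyme with proluciferin substrate preincubated 10 min with compound at room temperature, then NADPH regeneration 1 h. Luciferin detection reagent added for 20 min; luminescence recorded. Ketoconazole positive control.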

Cytochrome P450 3A4 (Homo sapiens), sequence (P08684 whole entry, looked up): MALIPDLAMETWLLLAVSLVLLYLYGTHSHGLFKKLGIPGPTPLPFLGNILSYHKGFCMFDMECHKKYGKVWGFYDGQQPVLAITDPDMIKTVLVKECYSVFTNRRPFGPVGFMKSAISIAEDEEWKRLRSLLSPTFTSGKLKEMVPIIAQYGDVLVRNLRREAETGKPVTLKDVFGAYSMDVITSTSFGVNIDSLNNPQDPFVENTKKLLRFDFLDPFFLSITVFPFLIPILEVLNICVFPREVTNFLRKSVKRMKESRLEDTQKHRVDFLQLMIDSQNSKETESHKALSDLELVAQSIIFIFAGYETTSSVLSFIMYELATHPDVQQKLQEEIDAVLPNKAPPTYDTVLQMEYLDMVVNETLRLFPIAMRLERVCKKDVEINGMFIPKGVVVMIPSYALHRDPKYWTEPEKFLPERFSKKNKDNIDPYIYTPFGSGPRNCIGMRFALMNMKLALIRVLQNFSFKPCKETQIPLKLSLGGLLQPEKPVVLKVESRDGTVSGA
Cytochrome P450 2D6 (Homo sapiens), sequence (P10635 whole entry, looked up): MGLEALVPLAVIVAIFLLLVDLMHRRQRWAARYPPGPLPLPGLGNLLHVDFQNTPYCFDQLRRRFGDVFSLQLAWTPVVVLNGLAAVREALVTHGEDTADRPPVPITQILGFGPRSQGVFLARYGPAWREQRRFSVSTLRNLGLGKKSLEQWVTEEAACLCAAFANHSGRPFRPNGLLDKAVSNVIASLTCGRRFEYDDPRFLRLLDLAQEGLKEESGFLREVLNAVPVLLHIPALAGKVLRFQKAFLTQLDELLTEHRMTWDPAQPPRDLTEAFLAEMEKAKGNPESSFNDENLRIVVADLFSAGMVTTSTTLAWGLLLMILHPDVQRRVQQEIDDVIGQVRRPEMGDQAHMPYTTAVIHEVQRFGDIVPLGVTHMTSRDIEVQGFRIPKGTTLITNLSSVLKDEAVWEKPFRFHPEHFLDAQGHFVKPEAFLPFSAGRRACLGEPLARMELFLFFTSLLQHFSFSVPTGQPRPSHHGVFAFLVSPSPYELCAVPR
Cytochrome P450 2C9 (Homo sapiens), sequence (P11712 whole entry, looked up): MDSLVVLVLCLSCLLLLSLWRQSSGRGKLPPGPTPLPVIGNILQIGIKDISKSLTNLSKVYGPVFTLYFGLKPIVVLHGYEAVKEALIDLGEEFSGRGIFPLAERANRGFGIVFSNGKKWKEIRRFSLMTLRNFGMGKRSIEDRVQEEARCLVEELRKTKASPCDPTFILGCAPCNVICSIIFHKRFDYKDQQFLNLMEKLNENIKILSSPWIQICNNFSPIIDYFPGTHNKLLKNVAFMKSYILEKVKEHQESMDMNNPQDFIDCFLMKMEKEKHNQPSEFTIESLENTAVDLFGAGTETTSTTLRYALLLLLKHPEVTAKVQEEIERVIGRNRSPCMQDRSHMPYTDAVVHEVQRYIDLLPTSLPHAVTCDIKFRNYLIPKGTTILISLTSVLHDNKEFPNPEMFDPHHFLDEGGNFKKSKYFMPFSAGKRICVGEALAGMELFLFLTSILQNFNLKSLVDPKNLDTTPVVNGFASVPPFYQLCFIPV
Papain (Carica papaya), sequence (P00784 whole entry, looked up, the tested form may be a part): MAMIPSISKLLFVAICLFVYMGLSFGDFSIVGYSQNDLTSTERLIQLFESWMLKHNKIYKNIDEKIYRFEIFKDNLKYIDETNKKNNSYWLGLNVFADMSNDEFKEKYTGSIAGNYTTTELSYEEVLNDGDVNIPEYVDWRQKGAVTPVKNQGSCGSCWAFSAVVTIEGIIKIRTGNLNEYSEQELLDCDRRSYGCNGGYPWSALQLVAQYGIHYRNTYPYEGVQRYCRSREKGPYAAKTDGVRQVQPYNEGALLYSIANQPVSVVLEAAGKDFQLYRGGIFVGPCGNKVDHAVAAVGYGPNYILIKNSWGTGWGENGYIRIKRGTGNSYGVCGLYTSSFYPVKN

As for `C[C@@H]1CC2=CC(=O)CC[C@@H]2[C@H]2CC[C@@]3(C)[C@@H](CC[C@]3(C)O)[C@@H]21`, the molecule was classed as inactive in [1]. Moreover, the Potency entry in assay [2], in assay [3] and in [4] was “inactive” each time.
As to `CCC1(c2ccc(N)cc2)CCC(=O)NC1=O` (stereo not given), the call (in assay [1]; with Papain (Carica papaya)) was inactive. Further, the Potency result in assay [2], in assay [3], in [4], in assay [5], in [6] and in assay [7] was “inactive” throughout.
Turning to `C=CCC1([C@H](C)CCC)C(=O)NC(=O)NC1=O`, the molecule was called inactive in assay [1]. In addition, the Potency entry in assay [2] and in [3] was “inactive” in each case.
For the molecule `O=[N+]([O-])O[C@H]1CO[C@H]2[C@@H]1OC[C@H]2O[N+](=O)[O-]`, the molecule was called inactive in [1]. Moreover, the Potency entry in assay [2], in assay [8], in assay [3], in assay [4], in assay [6] and in [7] was “inactive” in each case. Besides, the activity change, negative = inhibition in assay [5] is -33.3%.
On to `Nc1ccc([As](=O)(O)O)cc1`, for which the molecule was classed as inactive in assay [1]. Also, the Potency entry in [2], in assay [8], in assay [3], in assay [4], in [6] and in [7] was “inactive” each time. In assay [5], the activity change, negative = inhibition was -1.46%.
`Nc1nc(N)nc(NC2CC2)n1`: the call in assay [1] was inactive. For the same molecule, the Potency result in assay [2], in assay [8], in [3], in assay [6] and in assay [7] was “inactive” in each case.
Regarding `Oc1ccc(Cl)cc1`, in assay [1], the outcome was inactive. Moreover, the Potency entry in assay [2], in assay [3], in assay [4], in assay [6] and in assay [7] was “inactive” each time. Further, the activity change, negative = inhibition in assay [5] is -1.58%.
Regarding `CN1CC[C@]23c4c5ccc(O)c4O[C@H]2[C@@H](O)C=C[C@H]3[C@H]1C5`, the result in [1] was inactive.
As for `C[C@]12Cc3cn[nH]c3C[C@@H]1CC[C@@H]1[C@@H]2CC[C@@]2(C)[C@H]1CC[C@]2(C)O`, the molecule was called inactive in assay [1]. For the same molecule, the Potency is 1.95 µM (active) in assay [2] and 0.692 µM (active) in [3]. In addition, the Potency entry in assay [4] and in assay [7] was “inactive” in each case. Besides, the activity change, negative = inhibition in assay [5] is -13.6%.
Consider `CC(C)=CC1C(C(=O)OCN2C(=O)C3=C(CCCC3)C2=O)C1(C)C` (stereo not given), for which the molecule was classed as inactive in assay [1]. Also, the Potency in assay [2] is 6.92 µM (active); in assay [3] it was 8.71 µM (active). The Potency result in assay [6] and in assay [7] was “inactive” throughout.
Turning to `C[C@]12CCC(=O)C=C1CC[C@@H]1[C@H]3CC[C@](C)(O)[C@@]3(C)CC[C@@H]12`, the call in assay [1] was inactive. The Potency in assay [2] was 43.5 µM (active); in assay [3], 42.6 µM (active); in [6] it was 34.7 µM (active); in assay [7], 21.9 µM (active).
Take `O=C(CCCN1CCC2(CC1)C(=O)NCN2c1ccccc1)c1ccc(F)cc1`: the result (in assay [1]; with Papain (Carica papaya)) was inactive. The Potency in assay [2] is 0.309 µM (active). The Potency entry in [3] was “inactive”.
Take `CC(Cc1ccccc1)N(C)Cc1ccco1` (stereo not given): in assay [1], the result was inactive. The Potency in assay [2] is 2.45 µM (active). Besides, the Potency result in assay [3], in [6] and in assay [7] was “inactive” throughout.
For the molecule `C[C@H]1[C@@H]2Cc3ccc(O)cc3[C@@]1(C)CCN2C`, the outcome in assay [1] was inactive. Besides, in assay [2], the Potency is 107 µM (active). Besides, the Potency entry in assay [3], in [6] and in [7] was “inactive” in each case.
For `c1ccc(N2CCNCC2)cc1`, the outcome in [1] was inactive. The Potency result in [2], in assay [3], in [6] and in assay [7] was “inactive” in each case.
In the case of `O=C(O)c1ccc(=O)[nH]c1`, the result in [1] was inactive. Also, the Potency result in assay [2], in assay [3], in [6] and in assay [7] was “inactive” throughout.
On to `CCCCCCC(=O)CCCCCC/C=C/C[C@@H](O)[C@H](O)[C@@](N)(CO)C(=O)O`, for which the molecule was called inactive in [1]. Besides, the Potency entry in [2], in [3], in assay [6] and in [7] was “inactive” in each case.
